Experimental data: the supplement of paper PMC10338343
± gives the standard deviation.

System: MILI (PIWIL2) piRISC loaded with L1MC piRNA (26 nt)
Assay: pre-steady-state target cleavage rate (min^-1); guide: L1MC piRNA 5'p-UAACUAAAUACUAUGCAAGCUGUAGG; MIWI and MILI are mouse PIWI proteins and EfPiwi is from a freshwater sponge; tags in brackets are library labels; higher = faster piRNA-guided slicing of the target
Procedure, shortened: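 The method was Cleave-'n-Seq, in which uncleaved targets from a transcribed, DNA-blocked target RNA library were sequenced after exposure to active affinity-purified piRISC carrying one synthetic guide, with or without GTSF1 partner protein. Reactions contained 0.1 nM library, 1 nM piRISC and, where present, 500 nM GTSF1 in HEPES–potassium acetate buffer at 33 °C for 0–8 or 0–960 min. Reads were normalised to depth and to weakly complementary targets, three trials were pooled, and k3 was capped at 0.0001 min^-1. The pre-steady-state cleavage rate came from a burst-and-steady-state fit.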

[1] = auxiliary factor: 500 nM mouse GTSF1
[2] = auxiliary factor: none (no GTSF1)

Sequence | pre-steady-state target cleavage rate [1] | pre-steady-state target cleavage rate [2]
UCCUGGAACAGCUAGCAUAGUAUUUUCAAA | 0.0419 ± 0.014 | 
UCCUGGAUGUCCUAGCAUAGUAUUUAGAUA | 0.0302 ± 0.007 | 
UCCUGGUUCAGCUUGCAUAGUAUUUACUUA | 0.0561 ± 0.02 | 
UCCUGGAUGUCGAACGUAUCUAUUUAGGUA | < 0.0001 | 
UCCUGGAUGUCCUUGCAAUAGUAUUUAGUUA | 0.00466 ± 0.0043 | 
UCCUGGAUGAGCUUGCAUUGAAUUUAGUUA | 0.00697 ± 0.0027 | 
UCCUGGUACAGCUUGCAUAGUAUUUGUUA | 0.0839 ± 0.022 | 
UCCUGGAUCAGCUACCAUAGUAUUUUCAAA |  | < 0.0001
UCCUGGAUGAGCAACCAUAGUAUUUAGUUA | 0.0437 ± 0.011 | 
UCCUGGUACAGCUUGCAAAGUAUUUACUUA | 0.0515 ± 0.015 | 
UCCUGGAUGAGCUUGCAUACAUUUUAGUUA |  | 0.00358 ± 0.0026
UCCUGGUACAGCUUGCAUACAUUUUAGUUA |  | 0.00408 ± 0.0037
UCCUGGAUGUCGAACGAUAGUAUUUAGUAUA | < 0.0001 | 
UCCUGGUAGAGCUUGCAUAGUAUUUUCAAA | 0.00621 ± 0.0031 | 
UCCUGGUACACGUUGCAUAGUAUUUAGUAA | 0.166 ± 0.038 | 
UCCUGGAUGUCGUUGCAUAGUAUAUAGUAA | 0.0526 ± 0.018 | 
UCCUGGAACACCUUGCAUAGAAUUUAGUUA | 0.0907 ± 0.036 | 
UCCUCCUACAGCUUGCAUUCUAUUUUCAAA | 0.0147 ± 0.0054 | 
UCCUGGAUCAGCUUGGAUACUAUUUAGUUA | 0.0383 ± 0.01 | 
UCCUGGAUCAGCUUGCUAUGUAUUUAGUAA | 0.00621 ± 0.0032 | 
UCCUCCUACUCCUUGCAUAGUAUUUACAAA | 0.0842 ± 0.022 | 
UCCUGGAUGUCGUUCCAAAGUAUUUAGUUA |  | < 0.0001

Sequence | pre-steady-state target cleavage rate [1] | pre-steady-state target cleavage rate [2]
UCCUGGAUGAGCUUGCAUAGUAUAAUGUAA | 0.00667 ± 0.0048 | 
UCCUGGAUGUCGAUCCAUAGUAUUUAGAUA |  | < 0.0001
UCCUGGUACAGCUUGCAUAAGUAUUUAGUUA | 0.00838 ± 0.0052 | 
UCCUGCUACAGCUUGCAAUGUAUUUAGUAA | 0.124 ± 0.023 | 
UCCUGGUACACCUUGCAUAGUAUUUUGUUA | 0.201 ± 0.054 | 
UCCUGGAUCUCCUUGCAUAGUAUUUUCAAA | 0.0367 ± 0.0088 | 
UCCUGGUACAGCUUCGUUAGUAUUUAGAAA |  | < 0.0001
UCCUGGAUGUCGAACCAUACUAUUAAGUUA |  | < 0.0001
UCCUCCUAGUCCUUGCAUAGUAUUUACAAA | 0.0299 ± 0.0097 | 
UCCUGGAUGUCGAACGUUAGUUUUUAGAUA | < 0.0001 | 
UCCUGGAUCAGCUUCCAUAGUAAUUAGUUA | 0.00494 ± 0.004 | 
UCCUGGAUCAGCUUGCAAUCUAUUUAGUUA | 0.0116 ± 0.0035 | 
UCCUGGAUGAGCUUGCAUAGUAUUUUCAUA | 0.0108 ± 0.0059 | 
UCCUGGAUGUCCUUGCAUAGUAUUUGUUA | 0.0123 ± 0.0057 | 
UCCUGGAUGUCGAACGUUAGUAUUUACGUUA |  | < 0.0001
UCCUGGAUGUCGAACGAUAGUGUUUAGUUA |  | < 0.0001
UCCUGGAUGUGCUUGCAAUAGUAUUUAGUUA | 0.00398 ± 0.0037 | 
UCCUCCUACAGCUUGCAUAGAAAUUAGUUA | 0.0406 ± 0.0085 | 
UCCUGGAUGUCGAUGCAUAGUAUUAUGUUA | 0.0412 ± 0.011 | 
UCCUGGAACACGAUGCAUAGUAUUUUCAAA | 0.0494 ± 0.017 | 
UCCUGGAUGUCGUUGCAUAGUAUUUUCUUA | 0.00558 ± 0.0035 | 
UCCUCCUACUCCUUGCAUAGUAUUUUCAAA | 0.0534 ± 0.015 | 

Sequence | pre-steady-state target cleavage rate [1] | pre-steady-state target cleavage rate [2]
UCCUGGAUGAGCUUGCUUAGUAUUUACAAA | 0.0262 ± 0.011 | 
UCCUGGAUGUCGAACCAAGUAUUUAGUUA |  | < 0.0001
UCCUGGAACAGCUUGCAAUGUAUUUAGAAA | 0.0719 ± 0.018 | 
UCCUGGAUCAGCUUGCAUAGUUUUAGUUA | 0.00374 ± 0.0036 | 
UCCUGGAUGUCGAAGCAUAGUAUUUAGUAUA | 0.0394 ± 0.0091 | 
UCCUGGAUGUGCUAGCAUAGUAUAUAGUUA | 0.115 ± 0.018 | 
UCCUCCUACAGCUUGCAUUCUAUUUAGUAA | 0.0535 ± 0.017 | 
UCCUGGUACAGCUUGCAAAGUAUAUAGUUA | 0.0931 ± 0.016 | 
UCCUGGAUGUCGAUGGAUAGUAUUUUGUUA | 0.00767 ± 0.0043 | 
UCCUGGAUGAGCUUGCAUAGUAAUAAGUUA | 0.202 ± 0.045 | 
UCCUGGAUCAGCUUGCAUAGUAAAAAGAAA | 0.0472 ± 0.015 | 
UCCUGGAUCAGGUUGCAUAGUAUUUACUUA | 0.117 ± 0.029 | 
UCCUGGAUGUCCUUGCAUAGUAUUUUCUUA | 0.0376 ± 0.011 | 
UCCUGGAUGUCGUUGCAUAGUAUUUAUUUA | 0.0344 ± 0.011 | 
UCCUGGAUGUCGUUGUCAUAGUAUUUAGUUA | 0.00743 ± 0.0049 | 
UCCUGGAACAGCUUGCAUAGUAAAAACAAA | 0.0763 ± 0.031 | 
UCCUGGAUGUCGAACGUUACUAUUAAGUUA |  | < 0.0001
UCCUGGAUGUGCUUGCUUAGUAUUUUGUUA | 0.0645 ± 0.017 | 
UCCUGGAUGUGCAACCAUAGUAUUUAGUAA | 0.00554 ± 0.0027 | 
UCCUGGAUGAGCUUGCAUACUAAUUAGUUA | 0.0128 ± 0.0042 | 
UCCUCCUACAGCUACCAUAGUAUUUAGUAA | 0.141 ± 0.023 | 
UCCUGGUACAGCUUGCAUAGUAUAAACAAA | 0.0195 ± 0.0074 | 
